Values joined by “and” are separate entries in the source; they are usually repeats but may differ in a detail not shown here. Equal entries are not always repeated. The campaign covered roughly 290,000 compounds. About 260 (0.09%) were called active. No stated cut-off is given here; in the data, active means inhibition above about 50%; inactive means the rest. The entries come from a sample that favours actives as a whole. Potency and affinity values are given separately.

The assay deals with Kappa-type opioid receptor (Homo sapiens) (UniProt P41145). In words: KOR antagonists, beta-arrestin recruitment, cell-based, luminescence, uHTS (AID 1778). The note with it: antagonist mode, active compounds read high; at 10 µM unless noted.
Chain of Kappa-type opioid receptor (Homo sapiens) (P41145 whole entry, looked up): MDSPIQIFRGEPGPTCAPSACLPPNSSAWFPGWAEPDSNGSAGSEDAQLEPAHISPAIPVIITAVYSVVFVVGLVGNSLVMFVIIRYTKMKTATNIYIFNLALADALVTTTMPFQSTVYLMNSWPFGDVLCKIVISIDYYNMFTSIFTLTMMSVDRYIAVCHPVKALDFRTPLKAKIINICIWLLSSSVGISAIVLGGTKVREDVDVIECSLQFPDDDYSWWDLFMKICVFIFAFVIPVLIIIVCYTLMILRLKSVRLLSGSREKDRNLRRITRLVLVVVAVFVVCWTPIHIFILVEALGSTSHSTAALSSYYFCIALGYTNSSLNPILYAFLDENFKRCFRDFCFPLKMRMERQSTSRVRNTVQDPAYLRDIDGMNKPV
Consider `O=C1CNC(=S)N1c1nc2ccccc2s1`, for which the inhibition is 18.9% (inactive). Turning to `Cc1ccc(-c2nnn(CC(=O)N(c3ccccc3)C(C(=O)NC3CCCC3)c3ccncc3)n2)o1` (stereo not drawn), the inhibition is 5.7% (inactive).

Regarding `CNC(=O)CSc1nc2ccccc2c(=O)n1-c1cc(OC)ccc1OC`, the inhibition is 0.7% (inactive). For `COc1ccc(C(=O)N/C(=C/c2ccco2)C(=O)N2CCCCCC2)cc1` the value was -0.8% (inactive). As for `CC1=C(C#N)C(NC(=O)c2ccco2)(C(F)(F)F)C(=O)N1` (stereo not drawn), the inhibition was 9.4% (inactive).

With `C/C(=N/NC(=O)c1ccccn1)c1ccncc1`, the inhibition is -12.4% (inactive). For `CC1=C/C(=N\NC(=S)NCCc2ccccc2)CC(C)(C)C1` the value was -16.1% (inactive); for `CCCOc1ccc(C(=O)NNC(=S)NC(C)=O)cc1`, 19.1% (inactive); for `Cc1ccc(CNC(=O)C2CCCN(c3nc(C)cc(C)n3)C2)cc1` (stereo not drawn), -35.8% [at 20 µM] (inactive).

Turning to `CCOc1ccc(C(=O)NC2CC3CCCC(C2)N3CC(C)C)cc1` (stereo not drawn), the inhibition was -39% (inactive). For the molecule `C/C(=N\NC(=O)c1cc(-c2cccs2)nc2ccccc12)c1ccccn1`, the inhibition is 75.1% (active). As for `CCC(C(=O)OC)n1cnc2c(nnn2-c2ccccc2)c1=O` (stereo not drawn), the figure is -16.1% [at 20 µM] (inactive); as for `O=C(Cn1cnc2c(cnn2-c2ccccc2)c1=O)N1CCCc2ccccc21`, -16.3% (inactive); as for `COCCn1c(=N)c(S(=O)(=O)c2ccc(F)cc2)cc2c(=O)n3cccc(C)c3nc21`, -2.3% (inactive). Take `O=C1OC(c2cccs2)=N/C1=C\c1ccc(-c2cccc(Cl)c2)o1`: the inhibition is -15.5% (inactive). As for `Cc1[nH]c2ccccc2c1/C=N/n1cnnc1`, the figure is -34.7% (inactive); as for `Oc1csc(Cc2nc(-c3ccc4ccccc4c3)cs2)n1`, 22.5% (inactive). Consider `CCOC(=O)Cc1[nH]nc2c1C(Cc1ccccc1)C(C#N)=C(N)O2` (stereo not drawn), for which the inhibition is -4.1% (inactive). As for `Cc1sc2c(c1C)C(=O)NC(c1cccc(O)c1)N2` (stereo not drawn), the figure is 9.3% (inactive). As for `O=C(Nc1nnc(SCc2ccc(F)cc2)s1)c1cccnc1Cl`, the figure is 13% (inactive). As for `O=C(Nc1cccc(C(=O)O)c1)/C(=C\c1ccccc1)NC(=O)c1cccc2ccccc12`, the figure is -20.3% [at 20 µM] (inactive); as for `c1coc(CN=C2NC(=NCc3ccco3)c3ccccc32)c1`, -31.2% (inactive).

As for `COC(=O)Cc1cc(=O)n(-c2nc3ccccc3[nH]2)[nH]1`, the inhibition is 21.2% (inactive). As for `COc1cc2c(cc1OC)CN(C(=O)CCNS(=O)(=O)c1ccccc1F)CC2`, the figure is 5.3% (inactive). Turning to `CCOc1ccc(/C=C2/SC(=S)N(C(C(=O)O)c3ccccc3)C2=O)cc1OCC` (stereo not drawn), the inhibition is -34.9% (inactive).

For the molecule `Cc1ccc(C)c(NC(=S)NC(NC(=O)OCc2ccccc2)C(Cl)(Cl)Cl)c1` (stereo not drawn), the inhibition is -2% (inactive).

For the molecule `CN(CC(=O)Nc1cccnc1)S(=O)(=O)c1cc(Cl)ccc1Cl`, the inhibition was 4.2% (inactive). `Cc1cccc(NC(=S)NC(NC(=O)OCc2ccccc2)C(Cl)(Cl)Cl)c1` (stereo not drawn): the inhibition was -6.6% (inactive).

For `Clc1ccc(SCc2cn3cccnc3n2)cc1`, the inhibition was -15.8% (inactive). As for `CCN1C(=O)c2ccccc2S(=O)(=O)c2ccc(C(=O)N3CCOCC3)cc21`, the figure is 16.4% (inactive); as for `Cn1ccnc1Sc1ccccc1[N+](=O)[O-]`, 6.9% (inactive). As for `CN1CCN(C(=O)c2ccc(COc3ccc(Cl)cc3Cl)cc2)CC1`, the figure is -29.5% (inactive). For `CCOc1ccc(N2CC(C(=O)Nc3ccncc3)CC2=O)cc1` (stereo not drawn) the value was 15.6% (inactive). As to `COc1ccc(CNC(=S)NCc2ccc(Cl)cc2)cc1OC`, the inhibition is -4.7% (inactive). `Cc1ccc(Cc2cnc(N3C(=N)SC(c4ccccc4)C3=O)s2)cc1` (stereo not drawn): the inhibition is 37.3% (inactive). For `CCS(=O)(=O)c1ccc(N=Nc2ccc(O)c3ncccc23)c(OC)c1` the value was 14% (inactive); for `Cc1ccccc1-c1nc(CS(=O)(=O)CC(=O)N2CCOCC2)c(C)o1`, -6% (inactive). Consider `O=C(CSc1nnc(NC(=O)c2ccc(F)cc2)s1)NCc1ccco1`, for which the inhibition is 22.3% (inactive). As for `O=C(O)c1ccccc1NS(=O)(=O)c1cccc2cccnc12`, the figure is 1.8% (inactive). As for `O=C(C#Cc1ccccc1)c1cccc([N+](=O)[O-])c1`, the figure is -9.6% (inactive); as for `Cn1ccnc1Sc1cc(NCCCO)c([N+](=O)[O-])c2nonc12`, 41.5% (inactive). As for `C/C(=N\Nc1nc2ccccc2[nH]1)c1ccccn1`, the figure is 91.3% (active); as for `CCN(CC)c1cc(NCCO)c([N+](=O)[O-])c2nonc12`, -13.9% (inactive); as for `O=C(NC(NC(=S)Nc1cccc(C(=O)O)c1)C(Cl)(Cl)Cl)OCc1ccccc1` (stereo not drawn), 3.3% (inactive).

In the case of `O=C1COc2ccc(S(=O)(=O)NCc3ccc(Cl)cc3)cc2N1`, the inhibition was -23.4% (inactive).

Turning to `Cc1ccc2cccc(NS(=O)(=O)c3ccccc3)c2n1`, the inhibition is 83.9% (active). As for `C=CCn1c(O)c(N=NC(=S)Nc2cccc(C)c2)c2ccccc21`, the figure is 34% (inactive); as for `C/C(=N\NC(=O)Cc1ccc(Cl)cc1)c1ccccc1O`, -29.7% [at 20 µM] (inactive). For `Cc1ccc(C(=O)N/C(=C\c2ccc(F)cc2)C(=O)NCCCn2ccnc2)cc1` the value was 21.6% (inactive). For `CC(C(=O)O/N=C(\N)c1ccccn1)c1ccc([N+](=O)[O-])cc1` (stereo not drawn) the value was -1.4% (inactive).

Take `CC1=NN(c2ccccc2)C(=O)/C1=C\C=C\c1ccccc1`: the inhibition was -34.7% (inactive). Take `COc1ccccc1N1CCN(Cc2cc3c(cc2Br)OCCO3)CC1`: the inhibition is -44.1% (inactive).

`O=C(/C=C/c1cccc([N+](=O)[O-])c1)c1cccs1`: the inhibition is 14.1% (inactive). As for `COc1ccc(-c2nn(CCC(=O)O)cc2/C=C/C(=O)O)cc1[N+](=O)[O-]`, the figure is 2.1% (inactive); as for `CCC(=O)NC1CC2CCCC(C1)N2Cc1ccc(C)cc1` (stereo not drawn), 2.1% (inactive). As for `O=C(Nc1ccc(OC(F)(F)F)cc1)c1ccc2ccccc2n1`, the figure is -27.1% (inactive); as for `O=C(COC(=O)c1c(F)cccc1F)NCCNC(=O)COC(=O)c1c(F)cccc1F`, -58.8% (inactive). As for `C/C(=N/NC(=O)CNC(=O)c1ccccn1)c1ccc([N+](=O)[O-])cc1`, the figure is 6.2% (inactive); as for `Cc1cc(OCC(=O)Nc2ccc(S(=O)(=O)N3CCN(C)CC3)cc2)ccc1Br`, 3.2% (inactive); as for `COCc1nnc(NC(=O)c2ccc(NC(C)=O)cc2)s1`, 21% (inactive). With `Oc1ccc2ccccc2c1N=Nc1ccc(F)cc1`, the inhibition is 6.7% (inactive) and 41.7% (inactive). For `COc1ccc(SCC(=O)c2cc(C)c(OC(=S)N(C)C)c(C)c2)cc1` the value was -46.3% (inactive). For `COc1ccc(C(=O)N/N=C(\C)c2ccccn2)cc1OC` the value was 95% (active). For `Cc1csc(NC(=O)Nc2cccc(Cl)c2)n1` the value was -9.6% (inactive); for `CCCNS(=O)(=O)c1ccc(OCC(=O)N2CCCC2)cc1`, -18.5% [at 20 µM] (inactive); for `O=C1CC[C@@H](CN(Cc2ccccn2)Cc2nc(-c3ccc(C(F)(F)F)cc3)no2)N1`, 3.4% [at 20 µM] (inactive). With `CC1(C)CC(=O)c2cc(OCC(=O)NCCN3CCOCC3)ccc2O1`, the inhibition was -16.7% (inactive). As for `CC(C)(C)c1ccc(OCc2cnc(Cl)s2)cc1`, the figure is -46.2% [at 20 µM] (inactive); as for `CCCC(=O)OCCNc1cc(SCc2ccco2)c2nonc2c1[N+](=O)[O-]`, 9.3% (inactive). For `CCOc1ccc(N=Nc2ccc(O)c3ncccc23)cc1` the value was 32% (inactive).

In the case of `O=C(Nc1ccc(C(F)(F)F)cc1)c1ccc2ncsc2c1`, the inhibition was -15.9% (inactive).

Take `Cc1ccc(S(=O)(=O)N2CCOCC2)cc1C(=O)NC1CCSc2ccccc21` (stereo not drawn): the inhibition is 27.2% (inactive). For `COc1ccccc1N1CCN(Cc2cc(Br)c(O)c3ncccc23)CC1` the value was 63.3% (active); for `CN(C)S(=O)(=O)c1cccc(N=c2scc(-c3ccc4c(c3)NC(=O)CO4)n2CC2CCCO2)c1` (stereo not drawn), -17.4% (inactive). For `O=C(c1cccs1)N(C(=O)c1cccs1)c1ccc(Br)cn1` the value was -21.5% (inactive). For `O=C(Nc1nc(-c2ccccn2)cs1)c1cc(Cl)ccc1[N+](=O)[O-]` the value was 86.8% (active). On to `C(=N\Nc1nc(-c2ccccn2)nc2ccccc12)/c1ccccc1`, for which the inhibition was 76.2% (active). For the molecule `O=C(NC(NC(=S)Nc1cccc(Cl)c1)C(Cl)(Cl)Cl)OCc1ccccc1` (stereo not drawn), the inhibition is 5.1% (inactive). Take `O=C(NCCc1ccccn1)c1ccc(OC(F)F)cc1`: the inhibition is 19.2% (inactive). Take `O=C(N/N=C/c1ccoc1)c1cc(Br)ccc1O`: the inhibition is -13.2% (inactive). With `Cc1c(N2C(=O)/C(=C/c3ccccc3)SC2=S)c(=O)n(-c2ccccc2)n1C`, the inhibition is -9.4% (inactive). For `Cc1c(Cl)cccc1NC(=S)N1CCCN(Cc2ccccc2F)C1` the value was -15.1% (inactive).

On to `Cc1cc(Cl)ccc1NC(=O)Cn1cncn1`, for which the inhibition is -2.4% (inactive). For `CCn1c(O)c(N=NC(=S)NCC2CCCO2)c2ccccc21` (stereo not drawn) the value was 60.6% (active); for `CC(=O)NC(=S)Nc1cccc([N+](=O)[O-])c1`, 30.8% (inactive); for `CCCn1c2ccccc2c2cnn(CC(=O)NCCN(C)C)c(=O)c21`, -19% (inactive). For `CS(=O)(=O)NCCCCCCNS(C)(=O)=O` the value was -28.3% (inactive). For `CC1(C)Cc2c(sc3ncn4nnnc4c23)CO1` the value was -7.5% (inactive); for `CC(C)N(C(=O)COC(=O)c1ccccc1C(=O)c1ccc(Cl)c([N+](=O)[O-])c1)C(C)C`, 24.3% (inactive).

Regarding `CC1(C)CNC(=O)CC(C)(C)N1O`, the inhibition is 8.7% (inactive). Turning to `S=C(NCCCc1ccccc1)NCc1ccccc1`, the inhibition is 7.2% (inactive). As for `Cc1ccc(NC(=O)CC(C)CC(=O)NCc2ccccc2)cc1Cl` (stereo not drawn), the figure is -17.8% (inactive). As for `COc1ccc(S(=O)(=O)N2CCN(C(=O)COc3ccc(C)c(C)c3)CC2)cc1OC`, the figure is -25.1% (inactive). As for `O=C1CN(C(=O)COC(=O)CCNS(=O)(=O)c2ccc(Cl)cc2)c2ccccc2N1`, the figure is -18.1% (inactive). Turning to `CCCc1nc2sc3c(=O)n(N)cnc3c2c2c1CCCC2`, the inhibition is -14.5% (inactive).

As for `CCOc1ccc(C(=O)/C=C/Nc2ccc(S(=O)(=O)N=C(N)N)cc2)cc1`, the inhibition is 1% (inactive). For `CCc1nc(N2CCN(C(C)=O)CC2)c2c3c(sc2n1)CC(C(C)(C)C)CC3` (stereo not drawn) the value was -42.9% [at 20 µM] (inactive); for `Oc1c(Cl)cc(CN2CCCCC2)c2cccnc12`, -1.6% (inactive).

Source of the values: PubChem BioAssay AID1778 (Sanford-Burnham Center for Chemical Genomics, 2009).
